Sampled rows, rich in hits. Any-hit rate of the full collection: about 1.6%.
MLLE-PAM2 inh – blocks PAM2 peptide binding to the PABP1 MLLE domain | P11940 | GST-MLLE / FITC-PAM2 fluorescence polarization | inhibition, % at 20 µM | actives 0.36% (n = 360,000) | AID 588489; in the data active = inhibition above about 35%, passing the limit was not always enough;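 also: plate controls were DMSO wells with GST-MLLE for no effect and wells lacking GST-MLLE protein for full effect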
PABP polyA inh – PABP-poly(A) binding inhibition; P11940; PABP-poly(A) RNA binding, fluorescence polarization; inhibition, % at 35 µM; actives 1% (n = 290,000);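 also: calls also rest on retests at 20 µM and on dose response follow-up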
eIF4E 4G PPI – inhibitors of eIF4E and eIF4G interaction in translation initiation. P63073+Q04637. TR-FRET eIF4E-eIF4GI(517-606) binding, 2 h. inhibition, % at 21.7 µM. actives 0.37% (n = 220,000). AID 782;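 active = inhibition above about 30%, limit read from the data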;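 also: 0% = full FRET control wells and 100% = background wells lacking eIF4GI fragment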
PERK inh – human PERK inhibition, primary cell-based screen; Q9NZJ5; CHO PERK-DD fusion, SEAP luminescence translation reporter; inhibition, % at 5.6 µM; actives 0.17% (n = 220,000);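 active = inhibition above the mean inhibition of all tested compounds plus 3 SD, set separately per screening campaign, cut at about 2.9% in these data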;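 also: PERK kinase domain activated by AP20187 dimerizer at 100 nM; 0% = DMSO with dimerizer and 100% = rapamycin at 8.4 µM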
eIF4H FP inh – inhibitors of RNA binding by human eIF4H; Q15056; inhibition, % at 35 µM; eIF4H fluorescence polarization binding assay; actives 0.94% (n = 290,000);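 also: calls also rest on retests at 20 µM and on dose response follow-up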
Starred values were filed as active, the others as inactive; u = inconclusive; x = no result given; + = active, no number; [ ] = another dose, or the depositor's remark. Unless noted, no rule for the calls is given here.

SMILES | MLLE-PAM2 inh | PABP polyA inh | eIF4E 4G PPI | PERK inh | eIF4H FP inh
CC(C)=CC(=O)N1CCC(Oc2cccc(C(=O)NCc3ccccn3)c2)CC1 | -2 | x | x | x | x
O=C(COC(=O)c1cc(=O)[nH]c(=O)[nH]1)Nc1ccccc1F | 11 | x | x | x | x
Cc1cccc(NC(=O)CSc2nc3nc4c(cc3c(=O)n2-c2ccccc2)CCCC4)c1 | -10 | -7 | 6 | 0 | -20
O=C(NCC1CCCO1)c1cc(-c2ccco2)nc2ccccc12 (stereo not drawn) | 13 | 24* | 12 | -1 | 82*
Cc1ccc(NC(=O)Nc2nnc(CSCCOc3ccc(Cl)cc3)s2)cc1 | -30 | + | -5 | 1 | 84
c1ccc(COc2ccc(OCCCn3cncn3)cc2)cc1 | 8 | -6 | -2 | 0 | 1
COc1ccc(C2Nc3cccc4cccc(c34)N2)cc1 | -5 | 31 | 3 | 0 | 43
COc1cc(-c2ccc(Nc3ccccc3C(=O)O)c(OC)c2)ccc1Nc1ccccc1C(=O)O | -8 | 94* | 78* | 1 | 91*
O=c1c(-c2ccccc2)coc2c(CN3CCCC3)c(O)ccc12 | -7 | -10 | 76* | 0 | -5
O=C(Cc1ccc(NC(=O)C2CCN(C(=O)C3CCCCC3)CC2)cc1)Nc1ccc(C(=O)N2CCOCC2)cc1 | 16 | x | x | x | x
CC(/C=N/n1c(-c2cc(C)[nH]n2)n[nH]c1=S)=C\c1ccccc1 | -30 | 64* | 8 | 0 | +
Nc1nnc(CC(=O)N/N=C/c2ccc(-c3ccccc3)o2)s1 | -21 | 2.9* | 2 | 1 | 82
Nc1ccc(-c2nc3ccccc3o2)cc1 | -17 | 3.2* | x | x | 50
O=C(/C=C/c1ccccc1)c1cc(Br)ccc(=O)c1O | -70 | 44* | 8 | 1 | 83*
COc1ccc(CN(C)CCCn2cnc3c(OCc4ccccc4)ncnc32)cc1OC | 0 | x | x | x | x
CC(Nc1nc(-c2ccc(F)cc2)cs1)c1nc2cc(Cl)c(Cl)cc2n1CCCO (stereo not drawn) | -5 | x | x | x | x
Cc1ccc(C(=O)Nc2cccc(-c3cnc4ccccc4n3)c2)cc1 | 4 | -7 | -3 | 1 | -2
CC(Oc1ccc(Cl)cc1Cl)C(=O)OCC(=O)c1c(N)n(C)c(=O)n(C)c1=O (stereo not drawn) | 8 | x | x | x | x
O=C(Oc1c(CN2CCOCC2)cc(Cl)c2cccnc12)c1ccccc1F | 15 | 68* | -1 | 0 | u
CC1(C(=O)Nc2ccc3c(c2)OCCO3)CCN1C(=O)C1(c2ccc(Cl)cc2)CC1 (stereo not drawn) | 3 | x | x | x | x
O=C1NN(c2ccc(Cl)cc2)C(=O)/C1=C\c1ccc(-c2cccc(C(=O)O)c2)o1 | -28 | 3 | 32* | 1 | 79
CS(=O)(=O)c1ccc(C(=O)NNC(=O)c2ccccc2-n2cccc2)cc1 | 2 | x | x | x | x
CC(=O)c1ccc(-c2ccc(/C=C(/Sc3n[nH]c(C)n3)C(=O)O)o2)cc1 | -124 | 6 | 1 | -1 | 18
Cc1nc(NC(=S)Nc2ccccc2)sc1C | 37* | -7 | -3 | 0 | -4
Cc1sc(NC(=O)CSc2nnc(-c3ccc(F)cc3)o2)c(C#N)c1C | -2 | 65* | -25 | 0 | 66*
SMILES | MLLE-PAM2 inh | PABP polyA inh | eIF4E 4G PPI | PERK inh | eIF4H FP inh
CNC(=O)/C(C#N)=C\c1ccc(CNS(=O)(=O)c2ccccc2)o1 | -7 | 6 | 0 | 1 | 9
CN(C)c1nc2n(c(=O)n1)CCS2 | 4 | -8 | -4 | 1 | -3
CSc1ccc(/C=C/c2cc(=O)c3ccccc3[nH]2)cc1 | 7 | 58 | 2 | 0 | 131*
N#C/C(=C(/O)COC(=O)c1ccccc1O)c1nc2ccccc2s1 | -8 | 20* | 7 | 1 | 56
CCN(CC)c1ccc2cc(C(=O)Nc3cccnc3N3CCOCC3)c(=O)oc2c1 | x | 73* | x | x | 63*
COC(=O)c1cc2ccccn2c2c(C(=O)OC)c(C(=O)OC)cc1-2 | 9 | 15 | -6 | -1 | 1
CCC(CC)c1nnc(NC(=O)C2CC(=O)N(CCc3ccc(OC)c(OC)c3)C2)s1 (stereo not drawn) | 12 | x | x | x | x
Cc1ccc(-n2nnnc2SCc2nc3sc(C)c(C)c3c(=O)[nH]2)cc1 | -93 | -11 | -2 | 0 | u
Cc1ccc(N2C(=O)C3C4C=CC(CNC(=S)Nc5ccc(Cl)cc5)(O4)C3C2=O)cc1 (stereo not drawn) | 27 | -4 | 7 | 1 | 2
CCOC(=O)C1=CNS(=O)(=O)NC1c1ccc(C(F)(F)F)cc1 (stereo not drawn) | -6 | x | x | x | x
O=C(CCN1C(=O)NC2(CCCC2)C1=O)Nc1cccc(S(=O)(=O)N2CCOCC2)c1 | -3 | x | x | x | x
Clc1ccc(C2Nc3cccc4cccc(c34)N2)cc1Cl | 6 | 50* | x | x | 55*
O=C(O)c1cccc(Sc2cc(Cl)ccc2C(=O)O)c1 | 15 | x | x | x | x
Nc1c(C(=O)O)sc2nc(-c3ccccc3)cc(-c3ccc(Cl)cc3)c12 | -2 | 13 | 3 | 1 | 12
Cc1ccccc1-c1n[nH]c(=S)n1/N=C/C=C/c1ccco1 | 0 | 41* | -4 | 0 | 82*
COc1ccc(C(=O)N2CCN(S(=O)(=O)c3ccc(C)cc3)CC2)cc1S(=O)(=O)N1CCOCC1 | -2 | 3 | 62* | 0 | -4
Cc1cc(C(=O)COC(=O)c2ccncc2)c(C)n1Cc1ccco1 | -29 | 8.1* | -5 | 0 | 55*
c1coc(-c2nnc(-c3ccco3)nn2)c1 | 38* | 76* | x | x | 99*
Cc1cc(-c2n[nH]c(=S)n2/N=C/c2ccc(C)o2)n[nH]1 | -8 | -5 | -5 | 0 | -5
COc1nccnc1NS(=O)(=O)c1ccc(NC(=S)NC(=O)c2cccc(F)c2)cc1 | 29 | 2 | 3 | 0 | -10
COc1ccc(-c2c(-c3ccc(OC)nc3)c3ccccc3n2C)cc1 | 11 | x | x | x | x
CCOC(=O)c1c(CSc2ccc(C)cc2)n(C)c2cc(Br)c(O)c(CN(C)C)c12 | 100* | 6 | 9 | 0 | 18
CNC(=O)c1ccc(-c2cc(C(F)(F)F)nn2C)s1 | -7 | -1 | -2 | 1 | 6
COc1cccc(NC(=O)CSc2nnc(-c3ccco3)c(-c3ccco3)n2)c1 | 26 | 44* | x | x | 83*
Oc1ccccc1C1Nc2cccc3cccc(c23)N1 | 0 | 72* | 13 | 1 | 95*
Cc1cc(Cl)ccc1NC(=S)NC(C)(C)C | 40* | 32 | -3 | 1 | -2
COc1ccc(C2C=C(c3ccc(C)cc3)Nc3ncnn32)cc1 (stereo not drawn) | 41* | 13 | x | 0 | 1
COc1ccccc1NC(=O)c1ccc(S(=O)(=O)N(C)C)cc1 | -10 | -8 | 38*[fluorescence artefact?] | 0 | -7
COc1ccccc1CN1CCN(C(=O)c2ccncc2)CC1 | 2 | 14 | 63* | 0 | 0
NC(=O)C1=C[C@@H](c2ccc(C(F)(F)F)cc2)C[C@@H](OCc2ccc(CO)cc2)O1 | 1 | 2 | -2 | 1 | -13

Assay outcomes from PubChem.
